# Measured values as given in the supplement of paper PMC10127200.
# Structures can show the parent of a compound that is named as a salt.
# Columns and labels:
# Test in all cases: Euclidean distance of Cell Painting phenotypic profile (signed KS, 77 features) to DMSO centroid (dimensionless distance); 5 or 10 uM (library dependent); higher = stronger phenotypic change vs DMSO (phenoactivity)
# Conditions in all cases: 48 h
# 786-O = tested on: 786-O
# Method in brief: (§1)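 Five cancer lines and a healthy fibroblast line received library compounds at 10 or 5 uM (library-dependent, 0.1% DMSO final) for 48 h. Stained cells were imaged confocally at 20X (9 fields/well). Harmony extracted 77 features, each scored as a signed Kolmogorov-Smirnov statistic against same-plate vehicle wells. Profiles were plate-position corrected, correlation-weighted and replicate-averaged at the top dose. Phenoactivity is the Euclidean distance from each profile to the median vehicle profile.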
# A549 = tested on: A549
# Method in brief: as §1
# DU145 = tested on: DU145
# Method in brief: as §1
# FB = tested on: FB
# Method in brief: as §1
# HEPG2 = tested on: HEPG2
# Method in brief: as §1
# OVCAR4 = tested on: OVCAR4
# Method in brief: as §1
structure (smiles),measurement,setting,value
c1cnc(NCc2ccc(CNc3ncccn3)cc2)nc1,Euclidean distance,786-O,1.17
same,Euclidean distance,A549,0.784
same,Euclidean distance,DU145,0.977
same,Euclidean distance,FB,0.642
same,Euclidean distance,HEPG2,0.488
same,Euclidean distance,OVCAR4,1.22
COc1ccc(-c2coc3cc(O)ccc3c2=O)cc1 [Formononetin],Euclidean distance,786-O,0.921
same,Euclidean distance,A549,0.857
same,Euclidean distance,DU145,0.599
same,Euclidean distance,FB,1.07
same,Euclidean distance,HEPG2,0.662
same,Euclidean distance,OVCAR4,1.13
Cc1cn([C@H]2C=C[C@@H](CO)O2)c(=O)[nH]c1=O [Stavudine (d4T)],Euclidean distance,786-O,1.64
same,Euclidean distance,A549,1.46
same,Euclidean distance,DU145,0.564
same,Euclidean distance,FB,0.969
same,Euclidean distance,HEPG2,0.716
same,Euclidean distance,OVCAR4,1.06
O=C(OCC(O)CO)c1ccccc1Nc1ccnc2cc(Cl)ccc12 (centres undefined) [Glafenine HCl],Euclidean distance,786-O,1.07
same,Euclidean distance,A549,0.79
same,Euclidean distance,DU145,0.824
same,Euclidean distance,FB,1.52
same,Euclidean distance,HEPG2,0.968
same,Euclidean distance,OVCAR4,1.04
Cc1ccc(Nc2nccc(N(C)c3ccc4c(C)n(C)nc4c3)n2)cc1S(N)(=O)=O [Pazopanib],Euclidean distance,786-O,2.13
same,Euclidean distance,A549,1.89
same,Euclidean distance,DU145,2.31
same,Euclidean distance,FB,2.44
same,Euclidean distance,HEPG2,1.94
same,Euclidean distance,OVCAR4,1.78
Cn1cc(-c2ccc(S(=O)(=O)n3ccc(/C=C/C(=O)Nc4ccccc4N)c3)cc2)cn1,Euclidean distance,786-O,2.25
same,Euclidean distance,A549,2.63
same,Euclidean distance,DU145,2.82
same,Euclidean distance,FB,2.84
same,Euclidean distance,HEPG2,3.21
same,Euclidean distance,OVCAR4,3.37
Cc1ccccc1C(OCCN(C)C)c1ccccc1 (centres undefined) [Orphenadrine Citrate],Euclidean distance,786-O,1.08
same,Euclidean distance,A549,0.794
same,Euclidean distance,DU145,1.23
same,Euclidean distance,FB,0.881
same,Euclidean distance,HEPG2,2.08
same,Euclidean distance,OVCAR4,1.07
CCOc1ccn(-c2ccc(F)cc2)c(=O)c1C(=O)Nc1ccc(Oc2ccnc(N)c2Cl)c(F)c1,Euclidean distance,786-O,1.2
same,Euclidean distance,A549,3.4
same,Euclidean distance,DU145,1.66
same,Euclidean distance,FB,2.27
same,Euclidean distance,HEPG2,1.66
same,Euclidean distance,OVCAR4,2.55
CCCCCOc1ccccc1/C(=C\SC)n1ccnc1 [Neticonazole Hydrochloride],Euclidean distance,786-O,1.28
same,Euclidean distance,A549,1.44
same,Euclidean distance,DU145,0.848
same,Euclidean distance,FB,0.825
same,Euclidean distance,HEPG2,1.31
same,Euclidean distance,OVCAR4,1.05
CC(=O)Nc1cccc2c1c(Sc1ccc(Cl)cc1)c(C)n2CC(=O)O,Euclidean distance,786-O,0.872
same,Euclidean distance,A549,0.72
same,Euclidean distance,DU145,1.15
same,Euclidean distance,FB,0.772
same,Euclidean distance,HEPG2,0.51
same,Euclidean distance,OVCAR4,0.868
Nc1nc2[nH]cc(CCc3ccc(C(=O)N[C@@H](CCC(=O)O)C(=O)O)cc3)c2c(=O)[nH]1 [Pemetrexed Disodium Hydrate],Euclidean distance,786-O,2.12
same,Euclidean distance,A549,2.97
same,Euclidean distance,DU145,1.28
same,Euclidean distance,FB,0.937
same,Euclidean distance,HEPG2,2.46
same,Euclidean distance,OVCAR4,2.8
OC[C@H]1O[C@@H](c2ccc(Cl)c(Cc3ccc(O[C@H]4CCOC4)cc3)c2)[C@H](O)[C@@H](O)[C@@H]1O,Euclidean distance,786-O,0.965
same,Euclidean distance,A549,0.753
same,Euclidean distance,DU145,1.39
same,Euclidean distance,FB,0.912
same,Euclidean distance,HEPG2,0.52
same,Euclidean distance,OVCAR4,0.801
Oc1c(Cl)cc(Cl)c(Cl)c1Cc1c(O)c(Cl)cc(Cl)c1Cl [Hexachlorophene],Euclidean distance,786-O,2.16
same,Euclidean distance,A549,1.62
same,Euclidean distance,DU145,1.19
same,Euclidean distance,FB,3.31
same,Euclidean distance,HEPG2,2.53
same,Euclidean distance,OVCAR4,1.64
Nc1nc(CC(=O)Nc2ccc(CCNC[C@H](O)c3ccccc3)cc2)cs1 [Mirabegron],Euclidean distance,786-O,0.989
same,Euclidean distance,A549,1.17
same,Euclidean distance,DU145,1.1
same,Euclidean distance,FB,1.21
same,Euclidean distance,HEPG2,0.802
same,Euclidean distance,OVCAR4,1.68
C=CCCCCCCCCC(=O)[O-].C=CCCCCCCCCC(=O)[O-].[Zn+2] [Zinc Undecylenate],Euclidean distance,786-O,1.22
same,Euclidean distance,A549,2.06
same,Euclidean distance,DU145,1.09
same,Euclidean distance,FB,1.1
same,Euclidean distance,HEPG2,0.358
same,Euclidean distance,OVCAR4,1.9
Cc1cc(C(C)(C)C)cc(C)c1CC1=NCCN1 [Xylometazoline HCl],Euclidean distance,786-O,0.708
same,Euclidean distance,A549,0.547
same,Euclidean distance,DU145,0.707
same,Euclidean distance,FB,0.795
same,Euclidean distance,HEPG2,0.707
same,Euclidean distance,OVCAR4,0.903
CCCCOC(=O)c1ccc(O)cc1 [Butylparaben],Euclidean distance,786-O,1.05
same,Euclidean distance,A549,1.03
same,Euclidean distance,DU145,1.11
same,Euclidean distance,FB,1.03
same,Euclidean distance,HEPG2,0.462
same,Euclidean distance,OVCAR4,1.66
O=C(O)CSc1nnc(Br)n1-c1ccc(C2CC2)c2ccccc12 [Lesinurad],Euclidean distance,786-O,0.529
same,Euclidean distance,A549,0.673
same,Euclidean distance,DU145,0.762
same,Euclidean distance,FB,0.983
same,Euclidean distance,HEPG2,1.61
same,Euclidean distance,OVCAR4,0.826
O=C(c1ccc(F)cc1)C1CCN(CCn2c(=O)[nH]c3ccccc3c2=O)CC1 [Ketanserin],Euclidean distance,786-O,1.44
same,Euclidean distance,A549,0.68
same,Euclidean distance,DU145,0.898
same,Euclidean distance,FB,0.767
same,Euclidean distance,HEPG2,0.883
same,Euclidean distance,OVCAR4,1.08
CN(CCN1CCC(OC(=O)Nc2ccccc2-c2ccccc2)CC1)C(=O)c1ccc(CN2CCC(C(N)=O)CC2)cc1 [Revefenacin],Euclidean distance,786-O,1.01
same,Euclidean distance,A549,1.27
same,Euclidean distance,DU145,1.01
same,Euclidean distance,FB,1.33
same,Euclidean distance,HEPG2,1.25
same,Euclidean distance,OVCAR4,1.44
COc1ccc2cc([C@H](C)C(=O)O)ccc2c1 [Naproxen Sodium],Euclidean distance,786-O,1.02
same,Euclidean distance,A549,0.936
same,Euclidean distance,DU145,0.948
same,Euclidean distance,FB,0.856
same,Euclidean distance,HEPG2,0.593
same,Euclidean distance,OVCAR4,0.977
C[N+](C)(C)CCOC(N)=O [Carbachol],Euclidean distance,786-O,1.07
same,Euclidean distance,A549,1.19
same,Euclidean distance,DU145,0.687
same,Euclidean distance,FB,1.16
same,Euclidean distance,HEPG2,0.696
same,Euclidean distance,OVCAR4,1.56
CNCc1cc(-c2ccccc2F)n(S(=O)(=O)c2cccnc2)c1 [Vonoprazan Fumarate (TAK-438)],Euclidean distance,786-O,0.884
same,Euclidean distance,A549,0.5
same,Euclidean distance,DU145,0.972
same,Euclidean distance,FB,1.23
same,Euclidean distance,HEPG2,0.474
same,Euclidean distance,OVCAR4,0.89
CNC(=O)c1ccc(N2C(=S)N(c3ccc(C#N)c(C(F)(F)F)c3)C(=O)C2(C)C)cc1F [Enzalutamide (MDV3100)],Euclidean distance,786-O,0.957
same,Euclidean distance,A549,1.37
same,Euclidean distance,DU145,1.2
same,Euclidean distance,FB,1.38
same,Euclidean distance,HEPG2,0.965
same,Euclidean distance,OVCAR4,1.18
